TDP1 cell noCPT: qHTS for Inhibitors of human tyrosyl-DNA phosphodiesterase 1 (TDP1): qHTS in cells in absence of CPT; DT40 Tdp1-/- hTDP1 cells, no CPT, ATP luminescence, 48 h; Potency, µM (highest dose often 46.2 µM), for the others: at the top dose activity change, negative = growth inhibition, most hits filed as inhibitors; 420,000 compounds, 15% hits; also: potency is read from the fitted curve at half-maximal effect; % is scaled to controls: 0 for no effect and ±100 for the full control effect; nearly all actives have a fitted effect of over 55% in size
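Chicken DT40 Tdp1-/- cells stably complemented with human TDP1 were seeded at 400 cells/well with DMSO in place of 20 nM camptothecin. After compound pinning, cells grew at least 48 hr at 37 °C; viability read by CellTiter-Glo luminescence.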
TDP1 cell CPT: DT40-hTDP1 cell growth loss with CPT; chicken DT40 Tdp1-/-;hTDP1 cells + 20 nM CPT, ATP luminescence, 48 h; Potency, µM (highest dose often 46.2 µM), for the others: at the top dose activity change, negative = growth inhibition, hits mostly inhibitors; 420,000 compounds, 12% hits; AID 686979; also: potency is read from the fitted curve at half-maximal effect; % is scaled to controls: 0 for no effect and ±100 for the full control effect; nearly all actives have a fitted effect of over 55% in size
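Chicken DT40 Tdp1-/- cells stably complemented with human TDP1 were seeded at 400 cells/well in medium containing 20 nM camptothecin, exposed to pin-transferred compounds, and grown at 37 °C for at least 48 hr. Viability was read as ATP luminescence.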
S-ASM inh: blocks human secretory acid sphingomyelinase; placental ASM, HMU-PC fluorogenic substrate, 60 min; Potency, µM (highest dose often 57.5 µM), for the others: at the top dose activity change, negative = inhibition, usual class: inhibitors; P17405; 340,000 compounds, 0.006% hits; AID 504937; also: potency is read from the fitted curve at half-maximal effect
Target sequence (P17405 47-631 limits assumed): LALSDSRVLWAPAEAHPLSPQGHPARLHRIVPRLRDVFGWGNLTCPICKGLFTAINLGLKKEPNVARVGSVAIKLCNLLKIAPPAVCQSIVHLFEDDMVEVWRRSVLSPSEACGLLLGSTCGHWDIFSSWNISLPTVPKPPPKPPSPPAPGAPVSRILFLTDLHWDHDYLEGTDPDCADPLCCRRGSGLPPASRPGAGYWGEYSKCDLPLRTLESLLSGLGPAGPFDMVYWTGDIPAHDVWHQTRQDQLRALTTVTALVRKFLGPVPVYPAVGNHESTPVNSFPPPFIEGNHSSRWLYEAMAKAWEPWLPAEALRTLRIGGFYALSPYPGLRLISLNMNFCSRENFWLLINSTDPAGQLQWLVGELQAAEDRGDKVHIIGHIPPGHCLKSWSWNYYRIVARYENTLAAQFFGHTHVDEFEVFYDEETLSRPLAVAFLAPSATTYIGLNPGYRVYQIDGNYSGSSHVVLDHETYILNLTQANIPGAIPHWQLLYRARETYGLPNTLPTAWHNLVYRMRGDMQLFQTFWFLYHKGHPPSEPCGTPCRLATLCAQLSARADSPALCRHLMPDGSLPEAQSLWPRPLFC
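qHTS format. ASM enzyme prepared from human placenta hydrolyses the fluorogenic substrate HMU-PC0 (9 uM final) over 60 min at 37 °C after a 10 min compound preincubation.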
TGFb inhibitor: TGF-b pathway inhibition; HepG2 CAGA-GFP TGF-b/SMAD3 reporter, GFP fluorescence, 18 h; TGF-beta stimulated, 500 pg/mL final; Potency, µM (doses to about 46.1 µM), inactives show top-dose activity, negative = inhibition, most hits filed as inhibitors; 410,000 compounds, 1.2% hits; AID 588855; also: potency is read from the fitted curve at half-maximal effect; % is scaled to controls: 0 for no effect and ±100 for the full control effect; nearly all actives have a fitted effect of over 65% in size
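TGF-beta reporter screen: HEPG2 CAGA-GFP, 1% FBS, 500 pg/mL TGF-beta final, 18 h; per-cell GFP summed per well; curves fitted and categorized by class.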
HepG2 tox: counter-screen for TGF-b inhibitors: cytotoxicity in HepG2 cells | HepG2 CAGA-GFP viability, ATP luminescence, 18 h | Potency, µM (series often up to 46.1 µM), for the others: top-dose activity change, negative = cytotoxicity, most hits filed as cytotoxic | 410,000 compounds, 0.76% hits | AID 588856; also: potency is read from the fitted curve at half-maximal effect
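HepG2 CAGA-GFP cells (1000/well, DMEM with 1% FBS) received compound, then TGF-beta at 500 pg/mL final, and were incubated 18 hours at 37 degrees C. Viability was read by CellTiter-Glo luminescence. Media-only wells were set as complete cell-killing and DMSO as no toxicity.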
IL-1B inflam inh: inflammasome signaling inhibition, IL-1 beta readout | THP-1 LPS/ATP IL-1B secretion, AlphaLISA, 16 h; hits give low values | activity change, % at 57.5 µM | 360,000 compounds, 4.7% hits | AID 743279; in the data active = activity change below about -50%; inconclusive = mostly about -30% to -49%; also: % is scaled to controls: 0 for no effect and ±100 for the full control effect
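THP-1 cells pretreated 1 hr with compounds (up to 57.5 uM final), then stimulated with LPS (250 ng/mL final) plus ATP (1.25 mM final); secreted IL-1B measured by AlphaLISA after 16 hr, decreased signal indicating inhibition.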
An asterisk follows results filed as active; i = inactive; ? = inconclusive; / = no result shown. Compounds with a hit are over-represented: about 19% of the library has one in this group of screens. Unless noted, calls follow the shape of the dose curve; as a rule, active = well fitted curve in the direction sought with a large enough effect; inconclusive = small, poorly fitted or top-dose-only effect, or another doubt; inactive = no such curve, though single readings can be large; an effect the other way counts as inactive or inconclusive.

SMILES	TDP1 cell noCPT	TDP1 cell CPT	S-ASM inh	TGFb inhibitor	HepG2 tox	IL-1B inflam inh
O=[N+]([O-])c1ccc(OCn2cncn2)cc1	-18.8%	-10.8%	7.5%	-3.6%	-28.5%	-7.0
CC(C)(C)OC(=O)N1CCC(NC(=O)c2[nH]c(C(F)(F)F)nc2-c2ccccc2)CC1	?	-29.4%	/	-0.7%	-0.1%	61.4
COc1ccc(N(CC(=O)N/N=C/c2ccc3c(c2)OCO3)S(=O)(=O)c2ccc(NC(C)=O)cc2)cc1	-25.0%	?	-9.8%	-5.0%	-13.7%	-0.9
COc1ccccc1N(CC1CO1)S(=O)(=O)c1ccc(C)cc1 (configuration not stated)	20.6µM*	?	-18.4%	-9.3%	2.1%	-15.9
C[C@]12CC[C@H](O)CC1=CCC1C2CC[C@@]2(C)C1CC[C@@H]2NCc1ccccc1 (some centres not stated)	20.6µM*	20.6µM*	/	-8.5%	-12.0%	16.9
O=C(CN1C(=O)c2ccc([N+](=O)[O-])cc2C1=O)NCC1CCCO1 (configuration not stated)	-13.4%	-1.7%	/	26.5%	1.7%	0.4
Fc1ccc(COc2ccc(Br)cc2CNCc2ccncc2)cc1	?	?	3.6%	5.1%	-15.6%	-78.8*

Compound activity (PubChem BioAssay)
